Drawing on PubChem BioAssay AID488969 (Vanderbilt High Throughput Screening Facility, 2010), this text covers z-score for 113 compounds.

Whole data set: some 110,000 compounds, median “z-score” near -0.1, cut for the highest 2% near 2. This is one part of a sample in which the highest values are shown more often than they occur. Activity calls are given as the source filed them.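 How the source made its calls: active means z-score in the third read window above 3 or below -3; inactive means the rest.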

Sequence of Metabotropic glutamate receptor 8 (Rattus norvegicus) (P70579 whole entry, looked up): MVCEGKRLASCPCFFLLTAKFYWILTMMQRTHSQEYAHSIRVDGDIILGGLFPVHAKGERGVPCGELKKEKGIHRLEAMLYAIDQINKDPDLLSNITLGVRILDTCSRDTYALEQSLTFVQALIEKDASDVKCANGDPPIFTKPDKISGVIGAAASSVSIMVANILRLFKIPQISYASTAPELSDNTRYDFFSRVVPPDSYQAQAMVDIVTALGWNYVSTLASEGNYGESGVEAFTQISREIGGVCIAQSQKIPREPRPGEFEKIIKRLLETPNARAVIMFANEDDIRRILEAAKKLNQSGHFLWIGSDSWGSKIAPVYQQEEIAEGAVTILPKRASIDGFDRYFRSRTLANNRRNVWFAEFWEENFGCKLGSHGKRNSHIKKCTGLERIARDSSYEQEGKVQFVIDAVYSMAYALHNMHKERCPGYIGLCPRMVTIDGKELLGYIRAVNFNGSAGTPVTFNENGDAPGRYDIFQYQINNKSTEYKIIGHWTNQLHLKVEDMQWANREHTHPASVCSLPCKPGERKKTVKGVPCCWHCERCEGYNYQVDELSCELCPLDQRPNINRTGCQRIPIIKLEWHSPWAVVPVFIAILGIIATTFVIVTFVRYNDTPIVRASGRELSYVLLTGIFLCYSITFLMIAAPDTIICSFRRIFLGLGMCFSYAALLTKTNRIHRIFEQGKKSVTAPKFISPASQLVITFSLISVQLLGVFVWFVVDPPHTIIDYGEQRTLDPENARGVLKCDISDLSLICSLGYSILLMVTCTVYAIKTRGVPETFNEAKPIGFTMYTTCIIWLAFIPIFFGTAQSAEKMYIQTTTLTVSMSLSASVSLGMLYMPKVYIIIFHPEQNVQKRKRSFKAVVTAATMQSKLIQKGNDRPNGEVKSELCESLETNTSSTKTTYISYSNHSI

The assay has as its target Metabotropic glutamate receptor 8 (Rattus norvegicus) (UniProt P70579). The assay can be described thus: mGluR8 Gi/Go-coupled signaling modulation – cell-based, rat, thallium flux, HTS, primary screen (AID 488969). Conditions: HEK293 rat mGluR8, GIRK (G protein-gated inwardly rectifying potassium channel) thallium flux, FluoZin2; at 10 µM; stronger effect = higher value; submaximal glutamate (EC20) added with thallium.
The compound `CC(=O)Nc1cc2c(cc1NC(=O)Cn1nc(-c3ccc4c(c3)OCCO4)ccc1=O)OCCO2` had a z-score of -0.275.

Turning to `CC(C)NC(=O)c1ccccc1NC(=O)/C=C/c1cccc([N+](=O)[O-])c1`, the z-score is -0.52.

In turn, `Cc1ccccc1Nc1nc(-c2sc(NC(=O)c3ccco3)nc2C)cs1` returned a z-score of -0.239.

Regarding `CCOCC(=O)Nc1c(C(=O)OCC)oc2ccccc12`, the z-score was -0.215.

In turn, `FC(F)(F)COc1nc(OCC(F)(F)F)nc(N2CCN(c3ccccc3)CC2)n1` yielded a z-score of -0.193.

`Cc1ccc2cc(CN(CCN3CCCC3)C(=O)Nc3ccccc3)c(=O)[nH]c2c1C` returned a z-score of -0.236.

Compound `O=C(c1cnn2c(C(F)(F)F)cc(-c3ccc4c(c3)OCO4)nc12)N1CCCC1` came in with a z-score of -0.369.

As for `Cc1ccc(Cl)cc1NC(=O)CC(O)(C(F)(F)F)C(F)(F)F`, the z-score was -2.38.

Regarding `CCC(C)(C)NC(=O)C(c1ccc(F)cc1)N(Cc1ccco1)C(=O)c1snc(C(N)=O)c1N` (stereo not drawn), the z-score is -0.00804.

With `CC(C)(C)c1ccc(C(=O)NCc2cccnc2)cc1`, the z-score amounted to 0.116.

Regarding `Cc1ccccc1NC(=O)c1cn(-c2ccccc2)nc1-c1ccccc1`, the z-score is 0.316.

`Cc1noc(C(=O)NCc2ccccc2)c1Cl` displayed a z-score of -0.324.

For `CCCOc1c(Br)cc(/C=N/O)cc1OC`, the z-score was -0.858.

For the compound `O=C(Nc1nnc(-c2ccc(Cl)cc2)o1)c1nc2ccccc2s1`, the z-score is 4.07 (active).

`Oc1[nH]c2ccccc2c1N=Nc1ccccc1F` came in with a z-score of 0.0754.

Turning to `CCC1CCCN1Cn1cnc2c([nH]c3ccc(OC)cc32)c1=O` (stereo not drawn), the z-score is 6.77 (active).

With `CCOC(=O)N1CCN(C(=O)c2nc3ccccc3s2)CC1`, the z-score is 2.8.

On to `CC(C)CNC(=S)NNC(=O)c1csc2c1CCCC2`, for which the z-score came to -0.116.

As to `O=c1c2cc3c(cc2[nH]c(=S)n1Cc1ccco1)OCO3`, the z-score was determined as 2.77.

`O=C(Cc1ccc(Cl)cc1)Nc1ccc(N2CCN(C(=O)c3ccco3)CC2)c(Cl)c1` displayed a z-score of 2.13.

`O=C(COc1ccc(S(=O)(=O)NC2CCCCC2)cc1)NCc1cccnc1` displayed a z-score of -0.589.

In turn, `CCOC(=O)C1=NN(C(C)=O)C2(CC(=O)N(c3cccc(C)c3)C2=O)C1` (stereo not drawn) had a z-score of -0.0266.

For `Cc1cc(C)[n+](-c2ccc(F)cc2)c2[nH]c(=O)[nH]c(=O)c12`, the z-score turned out to be 0.407.

The compound `O=C(COC(=O)c1cn(-c2ccccc2)nc1-c1ccc(F)cc1)Nc1ncc(Cl)cc1Cl` gave a z-score of 0.0446.

Consider `O=C(Cn1cc(C(=O)c2cccs2)c2ccccc21)NC1CCCCC1`, for which the z-score was determined as -2.37.

For `CCN(CC)CC(O)COCCC12CC3CC(CC(C3)C1)C2` (stereo not drawn), the z-score was 3.04 (active).

Take `CC(C)N=c1scc(-c2ccco2)n1/N=C/c1ccc(O)c(O)c1`: the z-score was 1.68.

In the case of `O=S(=O)(Nc1cccnc1)c1ccc2c(c1)OCCO2`, the z-score was found to be -0.833.

In the case of `Cc1cc2n(n1)C(c1cn(-c3ccccc3)nc1C)Nc1ccccc1-2` (stereo not drawn), the z-score was -2.98.

Compound `COc1cc(C(=O)NCC(=O)N/N=C/c2cccs2)cc(OC)c1OC` yielded a z-score of -0.174.

`Fc1ccccc1/C=N/NC(=S)Nc1ccc(Cl)cc1Cl`: the z-score was 3.47 (active).

For the compound `CCCCN(CCCC)C(=S)N/N=C/c1c(C)[nH]n(-c2ccccc2)c1=O`, the z-score is 10.4 (active).

In the case of `COc1ccc(Cn2c(=S)[nH]c3ccsc3c2=O)cc1`, the z-score is 3.86 (active).

Compound `CC(C)(Oc1ccc(Cl)cc1)C(=O)NCc1ccncc1` gave a z-score of 0.181.

With `O=C(COc1ccccc1)Nc1nccs1`, the z-score is 1.35.

In turn, `COc1cc2c(cc1NC(=O)C(C)NCc1ccccc1)oc1ccccc12` (stereo not drawn) came in with a z-score of 0.0909.

On to `C=C(C)C1CC=C(C)/C(=N/NC(=O)CNc2ccc(C)cc2C)C1` (stereo not drawn), for which the z-score was found to be -0.284.

Take `CS(=O)(=O)N(CC(=O)N1CCN(Cc2ccc3c(c2)OCO3)CC1)Cc1ccc(Cl)cc1`: the z-score was 0.174.

Take `Cc1ccc(S(=O)(=O)CC(=O)c2ccc(C)c([N+](=O)[O-])c2)cc1`: the z-score was -0.799.

As to `COc1ccc(Oc2coc3cc(OC(=O)N4CCOCC4)ccc3c2=O)cc1`, the z-score was -0.0315.

`COc1cc2c(cc1OC)CN(C(=O)C(C)(C)C)CC2` returned a z-score of -0.104.

`C/C(=N/NC(=S)Nc1ccccc1)c1ccc2c(c1)OCO2`: the z-score is 7.92 (active).

Turning to `CC(=O)N(Cc1ccc(F)cc1)C1=C(NCCc2ccccc2)C(=O)c2ccccc2C1=O`, the z-score is 1.71e-05.

On to `CCC(CC)COC(=O)C(C#N)c1nc2ccccc2nc1N1CCN(CC)CC1` (stereo not drawn), for which the z-score is 2.72.

Consider `Cc1ccccc1NC(=O)c1nc[nH]c1C(=O)NCc1ccccc1`, for which the z-score is 2.57.

In the case of `O=C(NC(=S)N1CCN(Cc2ccccc2)CC1)c1ccccc1`, the z-score was 6.31 (active).

`Cc1ccc(C2C(C=Nc3c(C)n(C)n(-c4ccccc4)c3=O)=C(c3ccccc3)Oc3ccccc32)cc1` (stereo not drawn) came in with a z-score of -0.137.

Consider `CCc1c(C(=O)Nc2nnc(C3CC3)s2)csc1C`, for which the z-score was 1.09.

Turning to `COc1cc(NC(=S)Nc2cccnc2)cc(OC)c1OC`, the z-score was -0.192.

As for `O=C(O/N=C/c1ccc2c(c1)OCO2)c1ccccc1Cl`, the z-score is 0.0816.

On to `O=C(O)C(Cc1c[nH]c2ccccc12)NS(=O)(=O)c1cccc2nsnc12` (stereo not drawn), for which the z-score is 0.00264.

`CC(C)NC(=S)NC(=O)/C=C/c1cccc2ccccc12` came in with a z-score of 0.214.

`CC(C)(C)NC(=O)CN1CCC(O)(c2ccccc2)CC1` gave a z-score of -0.263.

`CNC(=O)CCCc1nc(-c2ccccc2Cl)no1` had a z-score of 0.0193.

For the compound `CCNC(=O)CN(c1ccc(OC)c(OC)c1)S(=O)(=O)c1ccccc1`, the z-score was -0.11.

For the compound `S=C(NCc1ccco1)Nc1ccc(Cl)c(Cl)c1`, the z-score was 8.32 (active).

With `C/C(N)=C(/C#N)C(=O)CSc1nc2ccccc2c(=O)n1-c1ccc(C)c(Cl)c1`, the z-score is -0.275.

As for `CCCCOC(=O)c1ccc(NC(=O)c2nn(C)cc2Br)cc1`, the z-score is -0.112.

The compound `CCN(c1ccccc1)S(=O)(=O)c1cc(C(=O)Nc2ccccc2Cl)ccc1F` registered a z-score of 2.19.

The compound `c1ccc(C2(c3ccccc3)OCC(Cn3cncn3)O2)cc1` (stereo not drawn) returned a z-score of 0.218.

`CCn1nnc(NC(=O)COc2ccc(C3CCCCC3)cc2)n1` displayed a z-score of 2.13.

In turn, `Cc1ccc(S(=O)(=O)N2CCN(c3cc4c(cc3[N+](=O)[O-])n(C)c(=O)n4C)CC2)cc1` came in with a z-score of -0.078.

In turn, `Cc1ccc(NC(=O)NC(=S)NC(=O)c2ccccc2)cc1` gave a z-score of 1.68.

With `O=C(/C=C/c1ccccc1)C1C(=O)c2ccccc2C1=O`, the z-score was 4.21 (active).

As for `CC(C)C(=O)NCCSc1c[nH]c2ccccc12`, the z-score is -0.143.

`CCCCNC(=S)NNC(=O)c1csc(C(C)C)c1` yielded a z-score of 0.133.

Take `CCn1cc(CNC(=O)CCSc2nc(-c3ccco3)cc(C(F)(F)F)n2)cn1`: the z-score was found to be -0.23.

As for `CCOc1ncccc1C(=O)OCC(=O)N1CC(=O)Nc2ccccc21`, the z-score was 2.36.

In turn, `Cc1ccc2c(c1)C(c1ccccc1)N(C(=O)C(C)C)CC(=O)N2` (stereo not drawn) gave a z-score of -0.0998.

Compound `O=C(Nc1ccccc1)N1CCN(c2ccc(C(F)(F)F)cn2)CC1` gave a z-score of -0.362.

Regarding `O=c1c(-c2ccccc2)nc(-c2ccccc2)cn1O`, the z-score worked out at 2.86.

The compound `COc1ccc(/C=N/NC(=O)CCCOc2ccc(Cl)cc2Cl)cc1` yielded a z-score of -0.126.

`CC1CN(C(=O)C2CC2)C(C)CN1C(=O)C1CC1` (stereo not drawn) registered a z-score of 0.00492.

The compound `Fc1cccc(NC(=S)Nc2ccc(Br)cc2)c1` returned a z-score of 0.843.

On to `CCCC(=O)NC(=S)Nc1cccc(Cl)c1N1CCCCC1`, for which the z-score is 0.12.

`CCN1CCN(C(=O)C2c3cc(OC)c(OC)cc3C(=O)N(C)C2c2ccc(SC)cc2)CC1` (stereo not drawn) displayed a z-score of 0.574.

As to `COC(=O)c1c(NC(C)=O)sc2c1CCCC2`, the z-score came out at -0.117.

Compound `CC1CCN(c2ccc(NC(=S)NC(=O)c3ccc(-c4cccc([N+](=O)[O-])c4)o3)cc2)CC1` returned a z-score of -0.0494.

Consider `COc1ccccc1C(=O)NNC(=S)NC(=O)c1sc2ccccc2c1Cl`, for which the z-score is 4.01 (active).

`COc1ccc(N(CC(=O)NCCC2=CCCCC2)S(C)(=O)=O)cc1OC`: the z-score turned out to be 0.274.

With `CCN(CC)C(=O)C(=O)N/N=C/c1cccs1`, the z-score was -0.0972.

Take `CCC1CCCCN1C(=O)CSc1nnc(-c2cccs2)o1` (stereo not drawn): the z-score is 0.801.

As to `CCN(CC)c1ccc(NC(=O)c2cccnc2)cc1`, the z-score was -0.663.

The compound `Cc1ccc(N(CC(=O)Nc2ccccc2C(=O)N2CCOCC2)S(C)(=O)=O)cc1` returned a z-score of 0.00258.

Regarding `CCOC(=O)N1CCN(Cc2nc3c(c(=O)n(C)c(=O)n3C)n2Cc2ccccc2C)CC1`, the z-score turned out to be -0.27.

For `CCOc1c2ccc(C(=O)NCc3cc(C(F)(F)F)cc(C(F)(F)F)c3)cc2nn1C`, the z-score stood at 0.112.

`O=C(Cc1c(F)cccc1Cl)N1CCCC1` showed a z-score of 0.183.

Take `Cc1ccc2c(CC(=O)NCc3ccc4c(c3)OCO4)coc2c1`: the z-score came out at 0.281.

With `CCn1c(=N)c(C(N)=O)cc2c(=O)n3cccc(C)c3nc21`, the z-score came to -1.13.

For `CCN(CC)CC(O)COc1ccc2c(c1)c(C(C)=O)c(C)n2-c1ccccc1` (stereo not drawn), the z-score is 2.25.

`Cc1nc2ccsc2c(=O)n1-c1ccc(Cl)cc1` gave a z-score of -0.0701.

On to `CC(=O)c1cccc(NC(=S)NC(=O)c2ccc(Cl)cc2)c1`, for which the z-score is -0.258.

In turn, `O=C(N/N=C\CCc1ccccc1)c1ccco1` had a z-score of 0.322.

As for `COc1ccc(CC(=O)N(c2ccccc2)c2nc(C)cs2)cc1`, the z-score was found to be -0.721.

In turn, `COc1ccc(OC)c(CNC(=O)CCN2C(=O)COc3ccccc32)c1` had a z-score of 0.307.

As to `O=C(NC(=S)Nc1ccccn1)c1cncc(Br)c1`, the z-score is 0.829.

For `Cc1ccc(C(=O)OCC(=O)Nc2sc3c(c2C#N)CCC3)cc1`, the z-score amounted to -0.0585.

`CCOc1ccc(N(CC(=O)NCC2CCCO2)C(=O)CCC(=O)Nc2ccccn2)cc1` (stereo not drawn) had a z-score of -1.08.

Compound `CSc1nnc2n(Cc3ccccc3)c(=O)c3c4c(sc3n12)COC(C(C)C)C4` (stereo not drawn) had a z-score of -0.311.

`CN=c1scc(C)n1/N=C/c1ccc(O)c(O)c1O`: the z-score was found to be -0.648.

For the compound `COc1ccc(CNCCC(c2ccc(F)cc2)c2ccc(OC)cc2)cc1` (stereo not drawn), the z-score is 3.72 (active).

Take `COc1ccc(OCC(=O)Nc2cc3oc4ccccc4c3cc2OC)cc1`: the z-score was -0.347.

Turning to `COC(=O)CSc1nc2c(c(=O)[nH]c(=O)n2C)n1CCC(C)C`, the z-score is -0.127.

As to `CCOC(=O)c1sc(NC(=O)CN(CC)CC)c(C(=O)OCC)c1C`, the z-score is -0.132.

`Cc1ccc2nc(SC(C(=O)Nc3ccc(F)cc3)c3ccccc3)[nH]c2c1` (stereo not drawn): the z-score is -0.117.

For the compound `CCN(CC)C(=O)COc1cc(C)cc2oc(=O)cc(-c3ccccc3)c12`, the z-score is -0.189.

In turn, `NC(=O)c1sc2nc(-c3ccco3)ccc2c1N` gave a z-score of -0.321.

Regarding `CCCOc1cccc(C(=O)NC(=S)Nc2cccc(C(F)(F)F)c2)c1`, the z-score is 3.57 (active).

`CC(=O)Nc1ccc(S(=O)(=O)NCC(C)NS(=O)(=O)c2ccc(NC(C)=O)cc2)cc1` (stereo not drawn) gave a z-score of 0.018.

For `O=C(COc1ccccc1)NC1=NCCS1`, the z-score turned out to be -0.0489.

On to `CCOc1cc(C(=S)N2CCOCC2)ccc1OS(=O)(=O)c1ccccc1`, for which the z-score was -0.19.

Compound `S=C(Nc1ccc(Cl)cc1)c1nc2ccccc2s1` returned a z-score of 0.236.

The compound `CC(=O)Nc1nc2ccccc2n1CCN(C)C` returned a z-score of -0.911.
